Assay outcomes: PubChem BioAssay, Sanford-Burnham Center for Chemical Genomics
A selection: hits, their analogues and other compounds. The true share with any hit is near 2.7%.
MPTP block: permeability transition pore inhibition | AID 602449 | inhibition, % at 10 µM | 360,000 compounds, 1.4% hits | isolated mouse mitochondria, Ca2+ swelling absorbance, 30 min;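 active = inhibition of 50% or more, scaled per plate between neutral and stimulator controls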;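 also: 0% = DMSO wells given calcium and 100% = 1 mM EGTA wells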
TAG inh: reduces triacylglycerol accumulation in H9c2 cells. Nile Red lipid (TAG) fluorescence; cells loaded with 200 µM oleic acid. inhibition, % at 12.5 µM. 230,000 compounds, 0.66% hits;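 active = pattern-corrected inhibition of lipid staining of at least 50% with the nuclear-stain viability signal not falling by more than 50%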;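 also: 0% = DMSO wells and 100% = triacsin C control wells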
aDG glyco act: increases alpha dystroglycan glycosylation; Pro5-aDG cells, alpha-DG glycosylation AlphaScreen (IIH6); 0% Pro5, 100% B10-LARGE cell signal; activation, % at 10 µM; 360,000 compounds, 0.22% hits;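 active = activation of at least 8% versus controls, or a plate z-score of at least 8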;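 also: Pro5 are CHO cells carrying HIG-tagged alpha-DG that lacks glycosylation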
NadD inh: NadD (S. aureus) enzyme inhibition. 360,000 compounds, 0.78% hits. inhibition, % at 20 µM. purified NadD enzyme, colorimetric absorbance read-out; in the data active = inhibition above about 26%
Rh123 counter: Rhodamine 123 counter-screen of mitochondrial pore hits; inhibition, % at 10 µM; shares compounds with MPTP block; isolated mitochondria, membrane potential, Rhodamine 123 fluorescence; AID 624504; 5,000 compounds, 78% hits; in the data active = inhibition above about 22%;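 also: 0% = DMSO vehicle and 100% = positive control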
MPTP abs DR: MPTP inhibition, dose response swelling confirmation. shares compounds with MPTP block. isolated mitochondria swelling, absorbance. IC50, µM. 780 compounds, 58% hits; in the data active = IC50 below about 20 µM
MPTP cs DR: counter-screen for mitochondrial permeability transition pore inhibitors, dose response. 780 compounds, 49% hits. isolated mitochondria counterscreen, fluorescence read-out. IC50, µM. AID 651564. shares compounds with MPTP block; in the data active = IC50 below about 80 µM
Numbers without * were called inactive; i = inactive; . = not tested or not shown.

SMILES	MPTP block	TAG inh	aDG glyco act	NadD inh	Rh123 counter	others
N=c1c2c(-c3ccccc3)c(-c3ccccc3)n(Cc3ccccc3)c2ncn1CCCn1ccnc1	56*	.	2	22	1
CCCc1cc(=O)n2[nH]c(C)c(-c3ccccc3)c2n1	-5	-13	0	-3	.
Cn1c(C(=O)Nc2ccc3c(c2)OCCO3)cc2sccc21	0	.	0	-7	.
CCOc1ccc(/C=N/NC(=O)CN2CCCCCCC2)cc1	1	-19	0	4	.
Cc1ccc(/C=C(\NC(=O)c2ccccc2)C(=O)NC2CCN(Cc3ccccc3)CC2)o1	0	-1	0	1	.
CCOC(=O)c1sc(NC(=O)CSc2n[nH]c(-c3ccncc3)n2)c(C#N)c1C	77*	3	0	9	80*
COc1ccc([C@H]2C[C@@H](n3cc(-c4ccc(F)cc4)nn3)[C@H](O)CN2C(=O)C2CCCCC2)cc1	-1	9	0	-5	.
O=c1[nH]c(=S)[nH]c2c1C(c1ccc(F)cc1)OC(CCc1ccccc1)C2 (configuration not stated)	0	.	0	4	.
CN(C)CCNc1ncnc2c1cnn2-c1ccc(Cl)cc1	78*	31	0	-3	-20	MPTP abs DR=8.4*;MPTP cs DR=>80
CCc1c(C2(O)CCCCC2)[nH]c2cc(C(F)(F)F)ccc12	82*	-84	1	-6	86*
O=C(CSc1nc(C2CC2)nc2sc3c(c12)CCCC3)NCc1ccco1	1	.	0	-4	.
Cc1cc(N/N=C/c2ccc(N(C)C)cc2)nc(NCc2ccccc2)n1	60*	9	0	8	56*
N#CCC(=O)Nc1ccc(C(=O)NCCc2c[nH]c3ccccc23)cc1	-2	.	0	15	.
CN(C)c1ccc(N=Nc2nc3ccccc3n2C)cc1	66*	33	1	2	-32
O=C(OCC(=O)c1ccc(Cl)s1)c1cnccn1	-1	4	0	9	.
Cc1cnc(C)c(Nc2nc(C(N)Cc3ccc(C(F)(F)F)cc3)cs2)n1 (configuration not stated)	19	23	2	9	.
Cc1cc(C)cc(NC(=O)Nc2ccc(-n3ccc(C(F)(F)F)n3)cc2)c1	87*	2	1	-3	83*
Cc1cc([N+](=O)[O-])ccc1NC(=O)Nc1ccccc1F	93*	-27	1	2	92*
CCOC(=O)c1ccc(NC(=O)Nc2nc3ccccc3s2)cc1	83*	2	0	4	91*
CCOC(=O)[C@]12CCCC=C1N(Cc1ccc(Cl)cc1Cl)C(=O)[C@H](CC(=O)NCCC(C)C)C2	-1	.	0	-3	.
c1ccc2c(c1)ncc1cccn12	-1	.	0	7	.
O=C(NN=Cc1ccccc1C(=O)O)c1cccc(S(=O)(=O)Nc2cccc(C(F)(F)F)c2)c1	0	4	0	7	.
CC1(C)C2CC=C(/C=N/NC(=O)c3ccccc3O)C1C2 (configuration not stated)	50*	.	0	2	71*
Cc1cccc(NC(=O)c2cc(-c3cc(C)ccc3O)n[nH]2)c1	1	.	0	-3	.
COc1ccc(/C=C/C(=O)Nc2ccccc2C(=O)NCC(c2ccc(OC)cc2)N(C)C)cc1 (configuration not stated)	76*	.	0	-6	-5	MPTP abs DR=12*;MPTP cs DR=>80
SMILES	MPTP block	TAG inh	aDG glyco act	NadD inh	Rh123 counter	others
CN(c1ccccc1)S(=O)(=O)c1ccc(Cl)c(C(=O)Nc2nc3ccccc3[nH]2)c1	4	.	0	11	.
CN(Cc1ccc(Br)cc1)CC(O)COc1cccc(Br)c1 (configuration not stated)	60*	.	0	-10	-4	MPTP abs DR=>100;MPTP cs DR=43*
Cn1nc(C(C)(C)C)cc1C(=O)NCc1ccc(N2CCCC2=O)cc1	95*	.	4.7*	-5	93*
Cc1ccccc1C(=O)Nc1nnc(CC(=O)N/N=C/c2ccco2)s1	1	7	0	0	.
COc1ccc(C2c3ccc4ccccc4c3Oc3ncn(CCCO)c(=N)c32)cc1 (configuration not stated)	-2	21	0	-5	.
CC(c1ccccn1)N(CCN(C)C)C(=S)Nc1cccc(F)c1 (configuration not stated)	-2	.	0	0	.
COc1ccc2cc(C3CC=C(COC(C)=O)CN3S(=O)(=O)c3ccccc3[N+](=O)[O-])n(C(=O)OC(C)(C)C)c2c1 (configuration not stated)	1	.	0	.	.
CCN(CC)CCn1c(=N)n(CCOc2ccccc2)c2ccccc21	78*	.	0	-3	2	MPTP abs DR=i;MPTP cs DR=33*
CC(C)CCN(C(=S)Nc1cccc(C(F)(F)F)c1)C(C)c1ccccn1 (configuration not stated)	63*	-1	0	6	74*
Cc1c(C(=O)O)sc2nc(/C=C/c3cccc(F)c3)[nH]c(=O)c12	0	.	0	1	.
COc1cccc(C(=O)c2ncc(C(F)(F)F)cc2Cl)c1	-1	0	0	3	.
CC(C)[C@H](NC(=O)c1ccc(Cl)c([N+](=O)[O-])c1)C(=O)NCc1ccc(Cl)cc1Cl	86*	3	0	-3	93*
COc1cc(C(=O)N2CCCCC2c2cc(C(=O)NCc3cccnc3)no2)cc(OC)c1C (configuration not stated)	-1	-3	0	-1	.
OC(CN1CCCCCC1)CN(c1ccccc1)c1ccccc1 (configuration not stated)	67*	.	0	-7	51*
Fc1ccc(Nc2nc(-c3ccncc3)nc3ccccc23)cc1F	71*	.	0	3	45*
C=CCn1c(C)cc(C(=O)CSc2nc3ccccc3[nH]2)c1C	16	.	3	-3	.
COc1cc(/C=C/C(=O)OCC(=O)N(CC(C)C)c2c(N)n(Cc3ccccc3)c(=O)[nH]c2=O)ccc1O	0	9	0	9	.
Cc1nc2c(cnn2-c2ccccc2Cl)c(=O)n1-c1ccc(N2CCC(C)CC2)cc1	2	-10	1	0	.
COc1cccc(C(=O)Cn2c(NCCO)nc3ccccc32)c1	-2	.	0	-5	.
Cc1cccc(NC(=O)C2C(c3ccccc3)C2(Cl)Cl)c1C (configuration not stated)	71*	-1	0	0	77*
CCCCOc1ccc(C(=O)Nc2ccc(N3CCN(C)CC3)cc2)cc1	90*	14	7	-10	-8	MPTP abs DR=i;MPTP cs DR=>80
Cc1onc(-c2ccc(Cl)cc2)c1-c1ccnc(SCC(=O)Nc2cc(Cl)cc(Cl)c2)n1	50*	29	0	9	51*
Cc1ccccc1CS(=O)(=O)c1nnc([C@H](Cc2ccccc2)NC(=O)OC(C)(C)C)o1	-2	.	0	9	.
Cc1ccc(S(=O)(=O)N/N=C/c2cc([N+](=O)[O-])ccc2O)cc1[N+](=O)[O-]	72*	.	0	1	60*
